Source: PubChem BioAssay (Tox21)
Values without a mark were called inactive. Inconclusive results are not listed. Calls of active or inactive are those of the source. Calls come from the whole dose curve; as a rule, active = well fitted activation curve with a large enough effect in the repeat runs; inconclusive = weak or mixed curves; inactive = flat fitted curve, though single readings scatter.
% is set by controls: 0 for no effect and ±100 for the full control effect.

Test: A CellTox Green Cytotoxicity Assay to monitor cytotoxicity in HepG2 cells - 0 hour (AID 1224882); note: nearly all actives have a fitted effect of over 35% in size
Conditions: CellTox Green fluorescence; series mostly up to 76.8 µM; cytotoxicity: at the top concentration
In short: (§1)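 Measurements at 0, 8, 16, 24, 32 and 40 h of treatment captured CellTox Green fluorescence in HepG2 cells that had been co-plated with reagent and preincubated 5 h at 37 C/5% CO2.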
In the case of `CCOC(=O)OC(=O)OCC`, the “cytotoxicity” value is reported as 4.92%. For `C/C=C/C(=O)OCC(C)C`, the “cytotoxicity” value was 0.236%. With `[Cl][Sc]([Cl])[Cl]` the “cytotoxicity” value was 1.64%. In the case of `COC(=O)c1ccc([N+](=O)[O-])cc1`, the “cytotoxicity” value is reported as -8.21%. Compound `CCCCCCCCCCCCS(=O)(=O)Cl` has a cytotoxicity of -7.13% [at 15.8 µM]. In the case of `CSc1ccc(O)cc1C`, the “cytotoxicity” value is reported as -6.01%. In the case of `CN(C)CCOc1ccc(/C(=C(/CCCl)c2ccccc2)c2ccccc2)cc1`, the “cytotoxicity” value is reported as 1.45%. For `COCCC(=O)OC`, the “cytotoxicity” value was -1.76%. In the case of `COc1cccc(-c2ccc(/C=C\CN3CCCCCC3)cc2Cl)c1`, the “cytotoxicity” value is reported as 0.278%. With `CCN(CCC#N)c1ccc(N=Nc2ccc([N+](=O)[O-])cc2)cc1` the “cytotoxicity” value was -7.42%. With `Nc1cc([N+](=O)[O-])ccc1Cl` the “cytotoxicity” value was 1.75%. In the case of `O=c1[nH]cccc1O`, the “cytotoxicity” value is reported as 11.3%. For `CCN(CC)c1ccc(C=O)cc1`, the “cytotoxicity” value was -6.49%. For `CC(CC(C)(C)C)CC(C)(C)CC(C)(C)C` (centres undefined), the “cytotoxicity” value was -1.4% [at 35.3 µM]. For `CCCCCCCCCC[N+](C)(CCCCCCCCCC)CCC[Si](OC)(OC)OC`, the “cytotoxicity” value was -8.02%. With `CN1CCN(C)CC1` the “cytotoxicity” value was -3.94%. In the case of `NC(=O)C1CO1` (centres undefined), the “cytotoxicity” value is reported as 12.5%. In the case of `CC1(C)[C@H](C(=O)OCc2cccc(Oc3ccccc3)c2)[C@@H]1C=C(Cl)Cl`, the “cytotoxicity” value is reported as 5.38%. With `COc1cc2ncnc(Nc3cccc(Cl)c3)c2cc1OC` the cytotoxicity was -14.6% [at 15.8 µM]. In the case of `CN1CCN(c2ccccc2/C=C2\SCCN(c3ccc(Cl)c(Cl)c3)C2=O)CC1`, the “cytotoxicity” value is reported as -0.695%. For `COc1cc(C(C)C)ccc1C`, the cytotoxicity was -8.39% [at 15.8 µM]. With `C1CCSC1` the “cytotoxicity” value was 14.2%. With `CCCCCN=C(N)N/N=C/c1c[nH]c2ccc(OC)cc12` the “cytotoxicity” value was -0.0907% [at 35.3 µM]. With `CCc1cccc(C)c1N(C(=O)CS(=O)(=O)O)C(C)COC` (centres undefined) the “cytotoxicity” value was -6.14%. With `N#CCCOCCC#N` the “cytotoxicity” value was -2.26%. For `CCCCCCCCSCc1cc(C)c(O)c(CSCCCCCCCC)c1`, the “cytotoxicity” value was 0.758%. For `Nc1ccc(F)c([N+](=O)[O-])c1`, the “cytotoxicity” value was -16%. Compound `CCCCNc1ccc(NCCCC)c2c1C(=O)c1ccccc1C2=O` has a cytotoxicity of 3.56% [at 15.8 µM]. For `CCc1c(C)cc(N)c(CC)c1N`, the “cytotoxicity” value was -1.11%. With `C=Cc1ccc(O)c(OC)c1` the “cytotoxicity” value was 6.58%. For `Nc1ccc(Oc2cccc(Oc3ccc(N)cc3)c2)cc1`, the “cytotoxicity” value was -1.1%. For `Nc1ccc(Cl)c([N+](=O)[O-])c1`, the “cytotoxicity” value was 1.36%. In the case of `CCNc1nc(NC(C)(C)C)nc(OC)n1`, the “cytotoxicity” value is reported as 1.55%. With `CN1CCN(CCCN2c3ccccc3Sc3ccc(C(F)(F)F)cc32)CC1` the “cytotoxicity” value was 11.3% [at 35.3 µM]. In the case of `C=C(C)CCO`, the “cytotoxicity” value is reported as -14.4%. Compound `O=C(O)CN(CCCN(CC(=O)O)CC(=O)O)CC(=O)O` has a cytotoxicity of -9.07% [at 15.8 µM]. For `CN(C[C@@H](CC[N+]12CCC(C3CCCCC3)(CC1)CC2)c1ccc(Cl)c(Cl)c1)C(=O)c1cc(C(F)(F)F)cc(C(F)(F)F)c1`, the “cytotoxicity” value was 19.3%.

Test: A CellTox Green Cytotoxicity Assay to monitor cytotoxicity in HepG2 cells - 32 hour (AID 1224883); note: nearly all actives have a fitted effect of over 50% in size; note: potency is the fitted concentration of half-maximal effect
Conditions: CellTox Green fluorescence; series mostly up to 76.8 µM; cytotoxicity increase: at the top concentration
In short: as §1
In the case of `CCOC(=O)OC(=O)OCC`, the “cytotoxicity increase” value is reported as 5.59%. With `C/C=C/C(=O)OCC(C)C` the “cytotoxicity increase” value was 4.52%. For `[Cl][Sc]([Cl])[Cl]`, the “cytotoxicity increase” value was 9.12%. In the case of `COC(=O)c1ccc([N+](=O)[O-])cc1`, the “cytotoxicity increase” value is reported as -12.6%. For `CCCCCCCCCCCCS(=O)(=O)Cl`, the cytotoxicity increase was -17.3% [at 15.8 µM]. For `CSc1ccc(O)cc1C`, the “cytotoxicity increase” value was -5.37%. For `CN(C)CCOc1ccc(/C(=C(/CCCl)c2ccccc2)c2ccccc2)cc1`, the Potency was 32.5 µM (active). In the case of `COCCC(=O)OC`, the “cytotoxicity increase” value is reported as -4.13%. In the case of `COc1cccc(-c2ccc(/C=C\CN3CCCCCC3)cc2Cl)c1`, the Potency is reported as 38.7 µM (active). With `CCN(CCC#N)c1ccc(N=Nc2ccc([N+](=O)[O-])cc2)cc1` the “cytotoxicity increase” value was -12.1%. For `Nc1cc([N+](=O)[O-])ccc1Cl`, the “cytotoxicity increase” value was 8.79%. For `O=c1[nH]cccc1O`, the “cytotoxicity increase” value was -0.652%. For `CCN(CC)c1ccc(C=O)cc1`, the “cytotoxicity increase” value was -4.83%. With `CC(CC(C)(C)C)CC(C)(C)CC(C)(C)C` (centres undefined) the “cytotoxicity increase” value was -13.8% [at 35.3 µM]. In the case of `CCCCCCCCCC[N+](C)(CCCCCCCCCC)CCC[Si](OC)(OC)OC`, the Potency is reported as 21.9 µM (active). In the case of `CN1CCN(C)CC1`, the “cytotoxicity increase” value is reported as -8.96%. In the case of `NC(=O)C1CO1` (centres undefined), the “cytotoxicity increase” value is reported as 11.3%. With `CC1(C)[C@H](C(=O)OCc2cccc(Oc3ccccc3)c2)[C@@H]1C=C(Cl)Cl` the “cytotoxicity increase” value was 15.4%. With `COc1cc2ncnc(Nc3cccc(Cl)c3)c2cc1OC` the cytotoxicity increase was -17.4% [at 15.8 µM]. In the case of `CN1CCN(c2ccccc2/C=C2\SCCN(c3ccc(Cl)c(Cl)c3)C2=O)CC1`, the Potency is reported as 21.9 µM (active). Compound `COc1cc(C(C)C)ccc1C` has a cytotoxicity increase of -14.3% [at 15.8 µM]. With `C1CCSC1` the “cytotoxicity increase” value was 3.81%. For `CCCCCN=C(N)N/N=C/c1c[nH]c2ccc(OC)cc12`, the Potency was 6.01 µM (active). In the case of `CCc1cccc(C)c1N(C(=O)CS(=O)(=O)O)C(C)COC` (centres undefined), the “cytotoxicity increase” value is reported as -19.6%. In the case of `N#CCCOCCC#N`, the “cytotoxicity increase” value is reported as -10.9%. With `CCCCCCCCSCc1cc(C)c(O)c(CSCCCCCCCC)c1` the “cytotoxicity increase” value was 1.12%. With `Nc1ccc(F)c([N+](=O)[O-])c1` the “cytotoxicity increase” value was -24%. With `CCCCNc1ccc(NCCCC)c2c1C(=O)c1ccccc1C2=O` the cytotoxicity increase was -3.73% [at 15.8 µM]. With `CCc1c(C)cc(N)c(CC)c1N` the “cytotoxicity increase” value was -11.5%. In the case of `C=Cc1ccc(O)c(OC)c1`, the “cytotoxicity increase” value is reported as -0.667%. In the case of `Nc1ccc(Oc2cccc(Oc3ccc(N)cc3)c2)cc1`, the “cytotoxicity increase” value is reported as 0.157%. In the case of `Nc1ccc(Cl)c([N+](=O)[O-])c1`, the “cytotoxicity increase” value is reported as 1.45%. In the case of `CCNc1nc(NC(C)(C)C)nc(OC)n1`, the “cytotoxicity increase” value is reported as 1.1%. With `CN1CCN(CCCN2c3ccccc3Sc3ccc(C(F)(F)F)cc32)CC1` the Potency was 21.3 µM (active). In the case of `C=C(C)CCO`, the “cytotoxicity increase” value is reported as -22%. With `O=C(O)CN(CCCN(CC(=O)O)CC(=O)O)CC(=O)O` the cytotoxicity increase was -13.5% [at 15.8 µM]. For `CN(C[C@@H](CC[N+]12CCC(C3CCCCC3)(CC1)CC2)c1ccc(Cl)c(Cl)c1)C(=O)c1cc(C(F)(F)F)cc(C(F)(F)F)c1`, the Potency was 24.5 µM (active).
